Measurements published in PubChem BioAssay (EPA / NIEHS).
The source made the active and inactive calls. The calls were made as follows: active = hit-call score of the fitted dose curve at least 0.9, where 1 is the maximum; inactive = score below 0.9.

Read-out: Insulin Like Growth Factor 1 (IGF1), IGF1 (gene 3479)
Test: LTEA_HepaRG_IGF1: Life Technologies and Expression Analysis (LTEA) Assay for Insulin Like Growth Factor 1 (IGF1) using HepaRG (AID 2283506)
Settings: mRNA level, 48 h; actives raise or lower the signal
Experimental: LTEA_HepaRG is a cell based, multiplexed-readout assay that uses HepaRG, a human liver cell line, with measurements taken at 48 hours after chemical dosing on a 96-well plate.LTEA_HepaRG_IGF1 is one of 102 assay component(s) measured in the LTEA HepaRG cell culture assay. It is a marker of Cell proliferation, survival, death.Data from the assay component LTEA_HepaRG_IGF1 was analyzed into 1 endpoint. This assay endpoint, LTEA_HepaRG_IGF1, was analyzed with bidirectional fitting relative to DMSO as the negative control and baseline of activity. Using a type of inducible reporter, measures of mRNA induction for gain or loss-of-signal activity can be used to understand regulation of transcription factor activity. To generalize the intended target to other relatable targets, this assay endpoint is annotated to the growth factor intended target family, where the subfamily is insulin-like.
A total of 1060 chemcials from the ToxCast library were tested in eight-point concentration-response experiments. Cell culture and cytotoxicity assays were conducted at Thermo Fisher Scientific's Custom Services facility (Madison, WI). A single lot of human HepaRG cells (Thermo Fisher Scientific, Frederick, MD) was used for the cell culture experiments. 96-well format collagen type I coated plates of human HepaRG cells were prepared using established methods. Briefly, cryopreserved HepaRG cells were thawed, plated at a density of approximately 100,000 cells/well in HepaRG Thaw, Plate, and General Purpose media (HPRG770, Thermo Fisher Scientific), and incubated for 48 hours. 0.5% DMSO was selected as vehicle control to balance the requisite need of DMSO in HepaRG cultures to maintain differentiation (for example, baseline metabolism, proportions of hepatocytes vs. cholangiocytes), while enabling further hepatic receptor pathway activation (for example, PXR and CAR) in response to chemical exposure. 48 hours after plating, the culture medium was replaced with HepaRG Serum-Free Incudtion Media. Cells were exposed to each test chemical in duplicate and maintained in CO2 incubators for another 48 hours. Chemical plates were thawed to room temperature and 200x concentrations of treatment groups were prepared. 8-point conentration-reponse curves were made with the highest exposure at 100 uM, followed by half-log dilutions, all in 0.5% DMSO. Each test plate contained variouse controls, induction positive controls (1mM phenobarbital), cytotoxicity positive controls ([…] aflatoxin B1), vehicle controls (0.5% DMSO), and total lysis controls (0.5% DMSO). Cell morphology images were taken using an Essen IncuCyte FLR automated microscope, with six 96-well plates imaged in about 24 minutes. Images were captured and exported and JPEG files. Spent culture media was transfered to black-well plates for the LDH assay, and remaining media was sorted at -80 C for later use. Cells were treated with RLT buffer and frozen until shipped for gene expression analysis. Total RNA was isolated from the cell suspension in 75 uL of Buffer RLT (Qiagen, Germantown, MD 20874) by Quintiles/Expression Analysis (Durham, NC) using a custom isolation procedure. Total RNA from each plate well was transferred to a preamplification plate. Fluidigm's 96.96 Dynamic ArrayTM (Fluidigm, Amsterdam, the Netherlands) technology was used for gene expression analyses by quantitative reverse transcription polymerase chain reaction (qRT-PCR, performed by Quintiles/Expression Analysis, Durham, NC)89. Standard TaqManTM Assays (Applied Biosystems/ThermoFisher Scientific, Foster City, CA) were used to assess the expression of 93 genes selected based on their selectivity and sensitivity to important hepatic receptors known to be modulated by environmental chemicals; importance in human hepatocyte functionality; and hepatotoxicity. […]

Row | Compound | outcome | AC50
1 | CCCCN(CC)c1c([N+](=O)[O-])cc(C(F)(F)F)cc1[N+](=O)[O-] | inactive | 
2 | CCOP(=S)(OCC)Oc1ccc([N+](=O)[O-])cc1 | inactive | 
3 | CSC1=N[C@@](C)(c2ccccc2)C(=O)N1Nc1ccccc1 |  | 27.6 µM (active)
4 | C#CCC1=C(C)C(OC(=O)C2C(C=C(C)C)C2(C)C)CC1=O (stereo not given) |  | 71 µM (active)
5 | CSc1nc(NC(C)C)nc(NC(C)C)n1 |  | 20.7 µM (active)
6 | FC(F)C(F)(F)OCC(Cn1cncn1)c1ccc(Cl)cc1Cl (stereo not given) |  | 33.4 µM (active)
7 | CCOP(=O)(OCC)Oc1cc(C)nc(C(C)C)n1 | inactive | 
8 | CCOP(=O)(SC(C)CC)N1CCSC1=O (stereo not given) |  | 21 µM (active)
9 | CC1(C(=O)Nc2ccc(O)c(Cl)c2Cl)CCCCC1 | inactive | 
10 | CCCCOC(=O)[C@@H](C)Oc1ccc(Oc2ccc(C#N)cc2F)cc1 | inactive | 
11 | C[Si](Cn1cncn1)(c1ccc(F)cc1)c1ccc(F)cc1 |  | 50 µM (active)
12 | CSc1nnc(C(C)(C)C)c(=O)n1N | inactive | 
13 | COP(=O)(OC)C(O)C(Cl)(Cl)Cl (stereo not given) | inactive | 
14 | CCOC(=O)CC(SP(=O)(OC)OC)C(=O)OCC (stereo not given) | inactive | 
15 | COc1cccc(C(=O)NN(C(=O)c2cc(C)cc(C)c2)C(C)(C)C)c1C |  | 74.6 µM (active)
16 | CCCOc1nn(C(=O)NS(=O)(=O)c2ccccc2C(=O)OC)c(=O)n1C | inactive | 
17 | CCOP(=O)(NC(C)C)Oc1ccc(SC)c(C)c1 (stereo not given) |  | 50 µM (active)
18 | C#CC(C)(C)NC(=O)c1cc(Cl)cc(Cl)c1 |  | 14.8 µM (active)
19 | CCOP(=S)(OCC)Oc1ccc2c(C)c(Cl)c(=O)oc2c1 |  | 33.8 µM (active)
20 | COP(=O)(OC)SCn1c(=O)oc2cc(Cl)cnc21 | inactive | 

Row | Compound | outcome | AC50
21 | CCOC(=O)COc1cc(-c2nn(C)c(OC(F)F)c2Cl)c(F)cc1Cl | inactive | 
22 | CCC(=O)Nc1ccc(Cl)c(Cl)c1 | inactive | 
23 | N#CSCSC#N | inactive | 
24 | CCC(CC)Nc1c([N+](=O)[O-])cc(C)c(C)c1[N+](=O)[O-] |  | 61.1 µM (active)
25 | C[N+]1(C)CCCCC1 | inactive | 
26 | COP(=O)(NC(C)=O)SC (stereo not given) | inactive | 
27 | CC(=NC#N)N(C)Cc1ccc(Cl)nc1 | inactive | 
28 | CC(C)=CC1C(C(=O)OCN2C(=O)C3=C(CCCC3)C2=O)C1(C)C (stereo not given) | inactive | 
29 | CCOP(=S)(Oc1cnc(C(C)(C)C)nc1)OC(C)C (stereo not given) |  | 44.6 µM (active)
30 | CC(C)N(C(=O)SCC(Cl)=C(Cl)Cl)C(C)C | inactive | 
31 | Cc1cc(C2CC2)nc(Nc2ccccc2)n1 | inactive | 
32 | Nc1nc(N)nc(NC2CC2)n1 | inactive | 
33 | CON=C(C(=O)OC)c1ccccc1CON=C(C)c1cccc(C(F)(F)F)c1 |  | 50 µM (active)
34 | CCCOCC(=Nc1ccc(Cl)cc1C(F)(F)F)n1ccnc1 |  | 12.1 µM (active)
35 | CNC(=O)ON=C(SC)C(=O)N(C)C | inactive | 
36 | O=[N+]([O-])c1cc(C(F)(F)F)c(Cl)c([N+](=O)[O-])c1Nc1ncc(C(F)(F)F)cc1Cl |  | 79.4 µM (active)
37 | CNC(=O)ON=C(C)SC | inactive | 
38 | CCc1cccc(C)c1N(C(=O)CCl)C(C)COC (stereo not given) |  | 50 µM (active)
39 | CN(C)C(=O)Nc1cccc(C(F)(F)F)c1 | inactive | 
40 | CC(COc1ccc(Oc2ccccc2)cc1)Oc1ccccn1 (stereo not given) |  | 32.8 µM (active)
